Laboratory results as given in PubChem BioAssay (Tox21).
Inconclusive results are not listed. Activity calls are given as the source filed them. Unless noted, calls follow the shape of the dose curve; as a rule, active = well fitted curve in the direction sought with a large enough effect in the repeat runs; inconclusive = weak or mixed curves; inactive = no such curve, though single readings can be large; an effect the other way counts as inactive or inconclusive.

Tests used:
[1] = qHTS assay to identify small molecule antagonists of the retinoid acid receptor (RAR) signaling pathway - cell viability counter screen (AID 1159551); also: nearly all actives have a fitted effect of over 35% in size
Summary of the method: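 Cytotoxicity counter screen: ATP content quantified by CellTiter-Glo luminescence in C3RL4 cells treated 6 hr at 37 C with compound and retinol (1 uM final). Cells plated at 1,000/well and cultured overnight before dosing.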

[2] = qHTS assay to identify small molecule antagonists of the retinoic acid receptor (RAR) signaling pathway (AID 1159552; also: nearly all actives have a fitted effect of over 50% in size)
Summary of the method: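 RARE-luc C3RL4 cells; cpds + 1 uM (final) retinol, 6 hr, 37 C/5% CO2; luciferase reagent, 30 min RT, luminescence readout. Inhibitors of retinol-driven signal scored.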

[3] = qHTS assay to identify small molecule agonists of the retinoic acid receptor (RAR) signaling pathway (AID 1159553)
Summary of the method: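 Luminescence was measured 30 min after luciferase reagent addition at room temperature. Before that, C3RL4 reporter cells (1,000 per well, plated overnight) were treated with compound for 6 hr at 37 C and 5% CO2.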

[4] = biological target: Luciferin 4-monooxygenase (Photinus pyralis) (UniProt P08659); test: qHTS assay to identify small molecule inhibitors of firefly luciferase (AID 1224835); also: nearly all actives have a fitted effect of over 25% in size; also: potency is read from the fitted curve at half-maximal effect; as to activity change, negative = inhibition: series mostly up to about 120 µM
Luciferin 4-monooxygenase (Photinus pyralis), sequence (P08659 whole entry, looked up): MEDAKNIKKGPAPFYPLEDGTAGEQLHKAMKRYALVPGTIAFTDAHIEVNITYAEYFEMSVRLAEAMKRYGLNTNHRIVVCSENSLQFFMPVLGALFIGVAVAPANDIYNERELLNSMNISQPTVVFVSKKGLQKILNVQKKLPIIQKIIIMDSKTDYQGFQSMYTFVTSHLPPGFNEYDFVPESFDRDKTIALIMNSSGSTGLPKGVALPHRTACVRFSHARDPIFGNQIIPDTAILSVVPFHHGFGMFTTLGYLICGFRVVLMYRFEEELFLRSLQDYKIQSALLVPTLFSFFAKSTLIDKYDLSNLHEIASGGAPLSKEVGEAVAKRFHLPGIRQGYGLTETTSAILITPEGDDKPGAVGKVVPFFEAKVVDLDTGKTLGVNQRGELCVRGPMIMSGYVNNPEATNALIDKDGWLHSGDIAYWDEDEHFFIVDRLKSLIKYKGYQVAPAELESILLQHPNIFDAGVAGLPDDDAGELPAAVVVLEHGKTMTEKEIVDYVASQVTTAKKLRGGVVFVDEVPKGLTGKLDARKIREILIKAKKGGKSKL
Summary of the method: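 Quantitative HTS format; KM concentrations of both substrates. Purified P. pyralis FLuc activity quantified from luminescence images.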

[5] = qHTS assay to identify small molecule agonists of the constitutive androstane receptor (CAR) signaling pathway - cell viability counter screen (AID 1224836); also: series mostly up to about 92 µM; nearly all actives have a fitted effect of over 45% in size
Summary of the method: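 HepG2 cells stably carrying hCAR and a CYP2B6-2.2kb reporter were plated 4 h, then given compounds at 15 concentrations plus PK11195 (final 0.75 uM). After 23 h at 37 C, viability was read by CellTiter-Fluor fluorescence.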

[6] = qHTS assay to identify small molecule antagonists of the constitutive androstane receptor (CAR) signaling pathway - cell viability counter screen (AID 1224837); also: series mostly up to about 92 µM; nearly all actives have a fitted effect of over 45% in size
Summary of the method: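 Cytotoxicity counter-screen: CellTiter-Fluor fluorescence after 23 h compound exposure (15-point qHTS) in double-stable HepG2-CYP2B6-hCAR cells, with 50 nM CITCO added.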

[7] = biological target: Nuclear receptor subfamily 1 group I member 3 (Homo sapiens) (UniProt Q14994); test: qHTS assay to identify small molecule antagonists of the constitutive androstane receptor (CAR) signaling pathway (AID 1224838); also: nearly all actives have a fitted effect of over 40% in size
Nuclear receptor subfamily 1 group I member 3 (Homo sapiens), sequence (Q14994 whole entry, looked up): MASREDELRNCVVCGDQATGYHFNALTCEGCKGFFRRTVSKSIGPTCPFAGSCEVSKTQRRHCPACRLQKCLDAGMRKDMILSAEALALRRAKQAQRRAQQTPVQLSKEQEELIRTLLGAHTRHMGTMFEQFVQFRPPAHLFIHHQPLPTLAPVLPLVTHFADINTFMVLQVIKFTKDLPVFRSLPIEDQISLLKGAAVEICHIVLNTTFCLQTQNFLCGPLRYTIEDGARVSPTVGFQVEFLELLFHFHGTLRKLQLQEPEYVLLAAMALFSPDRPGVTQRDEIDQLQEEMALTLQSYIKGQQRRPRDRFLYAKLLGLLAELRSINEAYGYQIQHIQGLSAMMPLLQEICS
Summary of the method: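 Antagonism measured as luciferase signal (ONE-Glo, 30 min, room temperature) in CAR-stimulated cells: HepG2-CYP2B6-hCAR double-stable line exposed 24 hr at 37 C to compound in a 15-point series plus 50 nM CITCO.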

[8] = biological target: Nuclear receptor subfamily 1 group I member 3 (Homo sapiens) (UniProt Q14994); test: qHTS assay to identify small molecule agonists of the constitutive androstane receptor (CAR) signaling pathway (AID 1224839); also: nearly all actives have a fitted effect of over 15% in size; also: potency is read from the fitted curve at half-maximal effect;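 as to activation: HepG2 cells stably carrying human CAR and a CYP2B6 luciferase reporter; series mostly up to about 92 µM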
Summary of the method: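 HepG2 cells stably expressing hCAR and a CYP2B6-2.2kb luciferase reporter were treated with compounds at 15 concentrations plus 0.75 uM PK11195 (final) for 24 h at 37 C; luminescence was read after ONE-Glo addition.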

[9] = qHTS assay to identify small molecule antagonists of the estrogen related receptor signaling pathway with the pleiotropic PPARgamma coactivator (PGC) from Tox21 10K library - cell viability counter screen (AID 1224840; active = well fitted cell-killing curve with a large enough effect in the repeat runs, not every such curve was filed as active; also: nearly all actives have a fitted effect of over 40% in size)
Summary of the method: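 Counter-screen for cytotoxicity: after 17.5 h compound exposure at 37 C, CellTiter-Fluor reagent added to PGC/ERR cells for 30 min and fluorescence read. Cells were seeded at 2,000 per well 6 h before dosing.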

[10] = qHTS assay to identify small molecule agonists of the estrogen related receptor signaling pathway with the pleiotropic PPARgamma coactivator (PGC) from Tox21 10K library (AID 1224842); also: nearly all actives have a fitted effect of over 15% in size
Summary of the method: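 PGC/ERR reporter cells (NTP line) were seeded 2,000 per well, rested 6 h at 37 C/5% CO2, then pin-dosed with compounds in DMSO for 18 h at 37 C; luciferase read by One-Glo luminescence after 30 min at room temperature.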

[11] = qHTS assay to identify small molecule antagonists of the estrogen related receptor (ERR) signaling pathway from Tox21 library - cell viability counter screen (AID 1224834); also: nearly all actives have a fitted effect of over 30% in size
Summary of the method: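 CellTiter-Fluor fluorescence, read after 30 min at 37 C, measures viability of ERR cells. Cells plated at 2,000/well and incubated 6 h before pin-tool compound addition, then exposed 17.5 hours at 37 C.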

[12] = qHTS assay to identify small molecule antagonists of the estrogen related receptor signaling pathway with the pleiotropic PPARgamma coactivator (PGC) from Tox21 10K library (AID 1224841; call rule not given here; also: actives are mostly falling curves and most rising ones were filed inactive; nearly all actives have a fitted effect of over 50% in size; also: potency is read from the fitted curve at half-maximal effect; as to activity, negative = inhibition: series mostly up to about 92 µM)
Summary of the method: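 Luminescence (One-Glo, 30 min at room temperature) after 18 h compound treatment at 37 C of PGC/ERR reporter cells plated at 2,000 cells/well and settled 6 h beforehand.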
% is scaled to controls: 0 for no effect and ±100 for the full control effect.

CC(C)CC(C)(C)C
inactive: outcome [1] | outcome [2] | Potency [3] | Potency [4] | Potency [5] | Potency [6] | Potency [7] | Potency [9] | Potency [10]
active: Potency [8] 63.4 µM

CCN(CCCCOC(=O)c1ccc(OC)c(OC)c1)C(C)Cc1ccc(OC)cc1 (centres undefined)
inactive: outcome [1] | outcome [2] | Potency [3] | Potency [11] | Potency [4] | Potency [5] | Potency [6] | Potency [7] | Potency [8] | Potency [9] | Potency [12]

NCCOCCOCCN
inactive: outcome [1] | Potency [11] | Potency [4] | Potency [5] | Potency [6] | Potency [7] | Potency [8] | Potency [9] | Potency [12] | Potency [10]

Cc1c(Nc2ncccc2C(=O)O)cccc1C(F)(F)F
inactive: outcome [1] | outcome [2] | Potency [11] | Potency [5] | Potency [6] | Potency [7]
active: Potency [4] 17.4 µM

CC1=CC(=C(c2ccc(N)cc2)c2ccc(N)cc2)C=CC1=N
active: Potency [12] 2.76 µM
inactive: activity, negative = inhibition [2] -2.67% [at 8.39 µM] | activation [3] -1.68% [at 8.36 µM] | activity change, negative = inhibition [4] -4.83% [at 10.5 µM] | viability change, negative = cytotoxic [5] -5.57% [at 8.39 µM] | activity change, negative = cytotoxicity [6] -13.7% [at 8.39 µM] | activity, negative = inhibition [7] 3.44% [at 8.39 µM] | activation [8] -0.508% [at 8.39 µM]

Oc1ccc(CCNCCCCCCNCCc2ccccc2)cc1O
inactive: outcome [1] | outcome [2] | Potency [3] | Potency [4] | Potency [5] | Potency [6] | Potency [7] | Potency [8] | Potency [9] | Potency [12]

Clc1cc(Cl)c2c(c1)N=C1CCCCCN1C2
inactive: outcome [1] | outcome [2] | Potency [11] | Potency [5] | Potency [6] | Potency [7] | Potency [9] | Potency [12]
